Screen size: about 69,000 compounds; about 8,600 (12%) showed an effect of 50% or more. What follows is part of a selection rich in strong results, with near analogues and random picks from the rest.
Tested on: Plasmodium berghei
Test: Screen against P. berghei liver stage (PbLuc), transformed with Luciferase, at 10uM
Type: functional, HepG2
Conditions: tested at 10 uM

SMILES	INHIBITION [%]
Cc1cc(C)cc(OCC(=O)N2CCCC2)c1	-55.3
Cc1cc2ccccc2n1CCC(=O)NCCS(C)(=O)=O	0.426
CC(=O)N1CCCN(CCCSCc2ccccc2)CC1	15.7
CCCOCC1CCN(C(=O)c2cnc(C)nc2O)C1 (stereo unspecified)	35.8
Cc1nnc(SCC(=O)NCc2ccc3c(c2)CCC(=O)N3)s1	72.3
NC(=O)C1CCN(C(=O)c2cccn2Cc2cccs2)CC1	-12.1
CCCc1nnc(N2CCN(C3CCCC3)CC2)o1	26.5
Cc1ccc2c(c1)C(NC(=O)N(C)C)CC21CCN(CC2CC2)CC1 (stereo unspecified)	22.4
CCS(=O)(=O)N1C[C@H]2CC[C@](O)(c3ccc(C)cc3)[C@H]2C1	-2.11
c1cc(CN2CC[C@@H]3CN(c4cnccn4)C[C@@H]3C2)ccn1	27.6
Cc1nnc2n1CCN(CCOc1ccccc1C#N)C2	58.5
Oc1cc(C2CCNCC2)nc(-c2ccsc2)n1	-33.6
CC(=O)N[C@@H]1CN(c2nc(CO)cs2)C[C@H]1c1ccc(C)o1	65.6
CCOCC(O)CN1CCN(C(=O)c2cc(C)ccc2OC)CC1 (stereo unspecified)	-35.7
Oc1cccc(CN2CCN(c3nccc(CCC(F)(F)F)n3)CC2)c1	74.7
COc1ccc(-n2ncc3c2NC(=O)CSC3C(C)C)cc1 (stereo unspecified)	5.51
CS(=O)(=O)NCc1nnc2n1CCN(Cc1cccs1)C2	34.7
CC(NC(=O)NCCCn1cncn1)c1ccc2c(c1)OCCO2 (stereo unspecified)	21.8
COCCN(C)C1COC2(CCN(Cc3ccccn3)CC2)C1 (stereo unspecified)	25.2
CCc1nc(C2CCCN2Cc2cnc(C)cn2)no1 (stereo unspecified)	-4.94
COC(=O)c1cc(NCc2cscn2)ccc1C	11.9
O=C(C1CCCCC1)N1C[C@@H]2CCN(c3cnccn3)C[C@@H]2C1	-15.9
COCCNc1cc(-c2ccccc2C(N)=O)c2cc[nH]c2n1	60.3
Cn1nc(C(=O)N2CCOCC2)cc1C(=O)Nc1cc(Cl)cc(Cl)c1	45.9
CN(C)C(=O)CN1C[C@H]2CC[C@@H](C1)N(Cc1ccc3nsnc3c1)C2	33.8
O=C(c1ccco1)N1CCC2(CCCN(c3ncccn3)C2)C1 (stereo unspecified)	77.4

SMILES	INHIBITION [%]
CC(C)(C)NC(=O)Cn1c(=O)n(Cc2ccco2)c2ncccc21	61.9
COc1cc(F)c(S(=O)(=O)Nc2cnc(O)cc2C)cc1OC	-3.83
c1ccc(CO[C@H]2CO[C@@]3(CCN(Cc4ccoc4)C3)C2)nc1	14.2
Cc1ccc(C(=O)N2CCN(CC(C)O)CC2)cc1S(C)(=O)=O (stereo unspecified)	-19.6
Cc1ccccc1N1CCCN(C(=O)CCc2cccnc2)CC1	59.2
Cc1nc(-c2ccsc2)ccc1C(=O)NCCCN1CCOCC1	25.315
CC(C)(C)c1ccc(C(=O)NCCCNC(=O)c2cnccn2)cc1	-23.45
O=C(CCO)N1CC2(CCN(c3ccccc3)C2)C1	61.9
CCc1noc(C2CCCCN2C(=O)c2sccc2C)n1 (stereo unspecified)	40.8
CCS(=O)(=O)N1C[C@@H]2CN(Cc3ccco3)CCO[C@@H]2C1	-39.2
CC(=O)N1CCN(C(C)C)CC(COc2ccccc2)C1 (stereo unspecified)	-6.92
Cc1csc(CNC(=O)Nc2ccc3c(c2)OCO3)n1	-51.9
CCSCCC(=O)N1CCc2[nH]nc(COc3ccccc3)c2C1	10.9
COCCN1C[C@H]2[C@@H](C1)N(C(=O)CCc1ccccc1)CC[C@H]2OC	-14.1
O=C(NCCCn1nc2ccccn2c1=O)NCCC1CCC1	37.9
CCc1nccn1CC(=O)N1C[C@@H]2CC[C@H]1CN(c1ncccn1)C2	-22.4
c1cnc(N2CCC(c3csc(Nc4cnccn4)n3)CC2)nc1	76.7
Cc1cnc(C(=O)N2CCCN(c3nc(C)cs3)CC2)cn1	-5.25
Cc1n[nH]c(C2CN(C(=O)c3cc4c(s3)CCC4)CCO2)n1 (stereo unspecified)	0.914
COc1cc(NC(=O)N(C)C(C2CC2)C2CC2)ncn1	88.4
Cc1cnn(CC2CCCN2CC(=O)N(C)Cc2ccsc2)c1 (stereo unspecified)	34.5
Cc1csc(C(Cc2ccsc2)NC(=O)CN(C)Cc2ccccn2)n1 (stereo unspecified)	28.3
O=C(C1CCCC1)N1CC2(CCN(C3COC3)C2)OCc2ccccc21 (stereo unspecified)	53.2
CCC(=O)N1CCCC(c2ncc3c(n2)CCN(C)C3)C1 (stereo unspecified)	10
Cc1cc(S(=O)(=O)NCC(C)(O)CN(C)C)c(F)cc1F (stereo unspecified)	36.5
Cc1nn(C)c(C)c1C1CCCN1CC(=O)NC(C1CC1)C1CC1 (stereo unspecified)	25.7

SMILES	INHIBITION [%]
Cc1c(CN2C[C@H](O)[C@@H](N3CCOCC3)C2)[nH]c2ccc(F)cc12	63.1
CC(C)Nc1nc2c(c(N(C)C)n1)CCN(Cc1nccn1C)CC2	21.7
N#Cc1ccc(Cl)cc1NCC1CCOC1 (stereo unspecified)	-10.5
COCCN(C)C[C@@H]1CN(C(=O)c2ccc(C)cc2)C[C@@H]1CO	-18.9
CC(=O)N1CCO[C@@H]2CN(C(=O)c3ccc4ccccc4c3)CC[C@@H]2C1	-57.1
COc1cccc(N2CCN(C(=O)CN(C)c3cnccn3)CC2)c1	35.4
c1csc(CN2CCCn3nnc(COCC4CC4)c3C2)n1	15.8
Cc1cccc(NC(=O)[C@@H]2CCCN2CC(=O)Nc2ccccc2)n1	76.5
N#Cc1cccnc1N1CCCN(C(=O)CCc2nccs2)CC1	-19.4
CN(C)C(=O)COCC1CN(S(C)(=O)=O)Cc2ncn(C)c21 (stereo unspecified)	38.2
Cn1cc(CN2CCCN(C(=O)c3ccc4ccccc4n3)CC2)cn1	52.35
Cc1ccc(NC2CCN(C(=O)c3cccc4c3ccn4C)CC2)nn1	31.2
CC(CNC(=O)N1CCNC(=O)CC1)Cc1cccs1 (stereo unspecified)	51.1
Cc1cnn(CC2CCCN2Cc2ncc(-c3ccc(F)cc3)o2)c1 (stereo unspecified)	2.3
CN(Cc1ccc([S+](C)[O-])cc1)c1ccc(Cl)cn1 (stereo unspecified)	33
FC(F)(F)c1ccc(-c2cc(NC3CCNCC3)nc3[nH]ccc23)nc1	18.5
CCn1ncc2c1C(COC)CN(Cc1cnn(C)c1)C2 (stereo unspecified)	68.8
CCn1cnnc1CCNC(=O)c1ccc(Br)cc1F	25.5
COCCOc1ccc(NC(=O)C2CC(=O)N(C(C)C)C2)cn1 (stereo unspecified)	-21.8
CCS(=O)(=O)N1CCN(Cc2cccnc2)c2nc(C)ccc2C1	38.1
COCCN1CCC12CCN(C(=O)c1ccc(C)nc1)C2 (stereo unspecified)	54.8
CC(C)N(C(=O)Cn1cc(Cl)cn1)c1ccccc1	21.8
CCC1CCCCCN1C(=O)c1cc(C#N)c(SC)[nH]c1=O (stereo unspecified)	49.9
Cc1cc(-c2cnc(NC3CC3)nc2-c2ccco2)on1	-21.4
COc1cccc2c1OCC(NC(=O)NCCc1ccccn1)C2 (stereo unspecified)	59.1
CCOc1nnc(CN2CCCC(c3nc4ccccc4[nH]3)C2)s1 (stereo unspecified)	22.8

SMILES	INHIBITION [%]
O=C(c1ccc2ncsc2c1)N1CCC(C(=O)O)(n2cccn2)CC1	-0.529
Cc1cc(C(N)=O)ccc1NC(=O)c1nc(N2CCCC2)ncc1Cl	20.1
CCS(=O)(=O)CCSc1ccc(Br)cc1	-59.8
CO[C@H]1CN(C(=O)OC(C)(C)C)CC1NCc1ccco1 (stereo partly specified)	74
CCCc1nc(C(=O)N2CCn3nc(C(=O)OC)cc3C2)cs1	9.16
COC1COC2(CCN(S(=O)(=O)c3ccc(F)cc3)CC2)C1 (stereo unspecified)	32.1
CCCn1cc(NC(=O)c2ccc(NC(=O)NC3CC3)cc2)ccc1=O	-13.4
CSc1nc2cc(C)n(CC(N)=O)c2c(=O)n1CC(C)C	42.3
CC(=O)Nc1c(C)noc1C=Cc1ccc(S(=O)(=O)NC2CC2)cc1	47.2
CC(C)NC(=O)[C@@H]1CCO[C@@H]2CCN(c3ncccn3)C[C@@H]21	2.41
COCCCNC(=O)CN(C)C(=O)c1cc2cc(C)ccc2nc1C	5.885
CCN(CC)c1ccc(C(=O)N2CCCC2Cn2cc(C)cn2)cn1 (stereo unspecified)	-4.75
Cc1ccnc(OCC(=O)N2CCN(c3ncccn3)CC2)n1	-17.8
CCC(=O)N1CCCC1c1nc(N(C)C)ncc1-c1ccc(Cl)cc1 (stereo unspecified)	50.8
Cc1noc([C@H]2C[C@H]3OCC[C@H]3N(S(C)(=O)=O)C2)n1	-31.3
COCc1ccc(CN2CCC(O)(Cn3ccc4ncccc43)CC2)o1	38.7
N#Cc1ccccc1N1CCN(CCC(=O)N2CCOCC2)CC1	-29.4
CN1CCC(c2cncc(C(=O)NCc3ccc(F)cc3)n2)CC1	-3.02
Cc1cc(C)nc(NCCC(=O)NCCn2ccc3ccccc32)n1	41.5
O=C(NCC(F)(F)F)C1=NOC2(CCCNC2)C1 (stereo unspecified)	52.9
CCN1C(=O)C(c2ccccc2)CC12CCN(Cc1cccnc1)CC2 (stereo unspecified)	-4.82
Cn1ccc2c(C(=O)N3CCCC3c3noc(C4CC4)n3)cccc21 (stereo unspecified)	19.2
O=C(NCCCn1ccnc1)N1CCCC1c1ccsc1 (stereo unspecified)	28.4

Source: ChEMBL document CHEMBL4513216, “Probing the Open Global Health Chemical Diversity Library for Multistage-Active Starting Points for Next-Generation Antimalarials” (ACS Infect Dis, 2020)
